Only a selection was taken, and hits are over-represented in it overall.
CBX7 AlphaScr = CBX7 inhibition, primary AlphaScreen. AlphaScreen His6-CBX7 / biotin-H3K27me3 peptide binding; hits give low values. AID 1224903. hit rate 1.1% among 66,000. O95931. normalised signal (fraction of DMSO) (no concentration beside the values); in the data active means normalised signal below about 0.5
Target sequence (O95931 whole entry, looked up): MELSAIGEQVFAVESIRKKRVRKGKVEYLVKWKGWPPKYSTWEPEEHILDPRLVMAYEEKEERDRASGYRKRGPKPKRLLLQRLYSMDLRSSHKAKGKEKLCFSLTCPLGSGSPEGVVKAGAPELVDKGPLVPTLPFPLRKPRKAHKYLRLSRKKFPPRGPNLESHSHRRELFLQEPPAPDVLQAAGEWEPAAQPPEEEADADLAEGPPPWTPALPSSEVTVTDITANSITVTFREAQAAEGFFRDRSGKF
* marks the source's active call; other numbers are inactive results.

SMILES | CBX7 AlphaScr
Cn1cnc2cc(NCc3ccccc3Cl)ccc21 | 0.92
Cc1ccc(-c2nnc(Nc3cccc(O)c3)c3ccccc23)cc1S(N)(=O)=O | 0.93
COc1ccc(C(=O)NCCc2cc3ccc(C)cc3[nH]c2=O)cc1 | 0.85
Clc1ccc2nc(-c3ccc(N4CCOCC4)cc3)c(Nc3ccc4c(c3)OCCO4)n2c1 | 1.1
Cc1ccn2c(Nc3ccc4c(c3)OCCO4)c(-c3cccc(Cl)c3)nc2c1 | 0.58
COc1ccc(-c2nnc(Nc3ccc(Cl)cc3)c3ccccc23)cc1 | 0.97
COc1ccc(Cn2c(-c3ccc(C)cc3)cc3c2CC(C)(C)CC3=O)cc1 | 0.8
O=C(COc1ccccc1)Nc1c(C(=O)Nc2cccc(F)c2)oc2ccccc12 | 0.96
CCCNC(=O)c1ccc2c(c1)N(Cc1ccc(F)cc1)C(=O)c1ccccc1S2=O (configuration not stated) | 1.1
Cc1ccc(Nc2c(-c3ccccc3)nc3ccc(C)cn23)cc1 | 1.2
COc1cccc(NC(=O)c2cc3c(C)nn(-c4ccccc4)c3s2)c1 | 1
Cc1cc(N2CCC(C(=O)Nc3ccccn3)CC2)n2nc(C)c(-c3ccc(Cl)cc3)c2n1 | 1
O=C(CC1C(=O)N(c2ccc(F)cc2)C(=O)N1CCc1cccs1)Nc1ccccc1 (configuration not stated) | 1
CC(C(=O)NCc1ccccn1)N1C(=O)COc2ccc(Cl)cc21 (configuration not stated) | 0.82
CCOC(=O)c1[nH]cnc1C(=O)Nc1ccc(Br)cc1 | 0.98
CCc1ccc(NC(=O)c2cnn(-c3ccc(C)c(C)c3)c2C2CCNCC2)cc1 | 1
CCOc1ccc2nc(N3CCCC(C(=O)N4CCN(c5ccccc5)CC4)C3)sc2c1 (configuration not stated) | 0.76
Cc1ccccc1Oc1cc([N+](=O)[O-])cc2c1C(=O)Nc1cc(Cl)ccc1O2 | 0.084*
CC(=O)N1CCN(CC(O)COc2ccc(Br)cc2)CC1 (configuration not stated) | 0.46*
Cc1ccccc1NCC(O)Cn1c(C)c(C)c2ccccc21 (configuration not stated) | 0.81
Cc1[nH]c2ccc(OCc3ccccc3)cc2c1CCNC(=O)c1ccnn1C | 0.48*
Cc1cccc(OCc2nc(C#N)c(NCCN(C)C)o2)c1 | 1
O=C(CC(C(=O)N1CCc2ccccc21)n1ccnc1)NCCN1CCCCCC1 (configuration not stated) | 0.34*
Cn1cc(CC(=O)NCCCN2CCCC2)c2ccccc21 | 0.96
COc1cccc(C(=O)N2CC(=O)Nc3ccc(Br)cc3C2c2ccc(F)cc2)c1 (configuration not stated) | 0.89
SMILES | CBX7 AlphaScr
O=C(NCCCN1CCOCC1)c1cc(-c2ccco2)on1 | 0.95
CCC(C)NC(=O)c1cc(-c2ccc(F)cc2)on1 (configuration not stated) | 1
CSCC[C@@H]1NC(=O)[C@H](Cc2cccc3ccccc23)NC1=O | 1
Fc1ccc(Nc2c(-c3ccccn3)nc3ccc(Cl)cn23)cc1 | 0.86
N#Cc1nc(COc2ccc(Cl)cc2)oc1N1CCCCC1 | 0.76
COc1ccccc1Nc1nc(-c2c(C)nc3ccccn23)cs1 | 0.96
COc1cc(C(=O)Nc2nc(-c3ccccn3)cs2)cc(OC)c1OC | 0*
COc1ccccc1CNC(=O)CCC(=O)Nc1ccc2nc(N3CC(C)CC(C)C3)cc(C)c2c1 (configuration not stated) | 1.1
Cc1ccc(C)c(-n2c(Cc3cc(=O)[nH]c(=O)[nH]3)nnc2SCC(=O)NCCc2ccccc2)c1 | 0.55
COc1ccccc1-c1cc(C(=O)NC2CCCCC2)no1 | 1
Cc1nc2ccc(C(=O)NCCN(C)C)cc2nc1C | 0.78
Cc1c(NC(=O)c2ccccc2F)cccc1-c1nc2ccccc2s1 | 1.1
CCOC(=O)c1cnc2ccc(C)cc2c1Nc1ccc(N(CC)CC)cc1 | 0.42*
CCN(Cc1ccccc1)S(=O)(=O)c1ccc(C(=O)Nc2nnc(C)o2)cc1 | 0.0031*
COc1ccc(-c2csc(Nc3ccc(O)cc3)n2)cc1OC | 0.77
CC1=Nc2cc(C(=O)N3CCc4ccccc43)ccc2Sc2ccc(Cl)cc21 | 0.92
Cc1ccc(C(=O)Nc2ccc3c(c2)ncn3-c2ccccc2)cc1 | 0.99
O=C(NCc1ccc2c(c1)OCO2)[C@H](Cc1ccccc1)N1Cc2ccccc2C1=O | 0.44*
CN(C1CCCCC1)S(=O)(=O)c1ccc(C(=O)Nc2nc(-c3ccccn3)cs2)cc1 | 0.89
Cc1ccc(C2CC(c3ccco3)=Nc3ccccc3S2)cc1 (configuration not stated) | 0.73
COc1ccc(NC(=O)Cn2cc(S(=O)(=O)c3ccccc3)c(=O)c3cc(F)ccc32)cc1 | 1
CCOc1ccc(-c2nnc(Nc3cccc(O)c3)c3ccccc23)cc1 | 0.49*
CCc1nnc(NC(=O)c2ccc(S(=O)(=O)N(CC)CC)cc2)o1 | 0.1*
COc1ccc(C)cc1S(=O)(=O)NCCc1c(C)[nH]c2ccc(F)cc12 | 1
O=C(Cc1ccccc1)Nc1nc(-c2ccc(Oc3ccccc3)cc2)cs1 | 1
SMILES | CBX7 AlphaScr
CCCOc1cccc(C(=O)N(Cc2ccc(Cl)cc2)C2CCS(=O)(=O)C2)c1 (configuration not stated) | 0.85
Cc1ccccc1Nc1c(-c2ccccn2)nc2ccccn12 | 0.13*
CCCCCn1c(CCCO)nc2ccccc21 | 1.1
CCC(=O)N1CCc2cc(S(=O)(=O)Nc3cc(C)ccc3C)ccc21 | 0.8
COc1ccccc1Nc1cc(C)nc2c(C)cccc12 | 1.1
Cc1ccc(S(=O)(=O)c2cn(CC(=O)Nc3ccccc3C)c3ccc(Cl)cc3c2=O)cc1 | 1
COc1cccc(-c2nnc(NC(=O)c3ccc(S(=O)(=O)N4CCOCC4)cc3)o2)c1 | 0.7
COc1ccccc1CN1C(=O)c2ccccc2C1C(=O)NCc1cccnc1 (configuration not stated) | 1
CCOc1ccc(C(=O)Nc2ccc(-c3nc4ncccc4o3)cc2)cc1[N+](=O)[O-] | 0.97
COCCCNc1ncnc2c1c(-c1ccccc1)cn2-c1ccc(C)cc1 | 1.1
O=C(CCN1C(=O)c2cccnc2C1=O)Nc1cccc(F)c1 | 0.44*
COc1cccc(CNc2ccc3c(c2)ncn3-c2ccccc2)c1OC | 0.26*
COc1ccc(-n2c(-c3ccc(Cl)cc3)cc3c2CC(C)(C)CC3=O)cc1 | 0.88
CCN(CC)CCCNC(=O)Cc1cn(C)c2ccccc12 | 0.98
Cc1nc2ccc(S(=O)(=O)N(C)CC(=O)NC3CCCCCCC3)cc2s1 | 1.3
COCCn1c(=O)[nH]c2cc(C(=O)N3CCN(c4cc(Cl)ccc4C)CC3)ccc2c1=O | 0.95
Cc1ccc(-c2nc3cnccn3c2NC2CCCC2)cc1 | 1.2
O=C1CCc2cc(S(=O)(=O)NC(Cc3ccccc3)C(=O)Nc3cccc(F)c3)ccc2N1 (configuration not stated) | 1
C/C(=C\c1ccccc1)c1nc2ccc(Cl)cn2c1Nc1c(C)cccc1C | 1.1
COc1ccccc1OCCCCCCc1c(C)n[nH]c1C | 0.5*
COc1ccc(CCNc2oc(COc3ccc(C)cc3)nc2C#N)cc1OC | 0.48*
CCCNC(=O)c1cc(-c2ccc(Cl)cc2)on1 | 1
CCc1nnc(NC(=O)c2ccc(S(=O)(=O)N(CC)Cc3ccccc3)cc2)o1 | 0.76
COc1cccc(-c2cc(C(F)(F)F)nc(N3CCc4ccccc4C3)n2)c1 | 1.3
Fc1ccc(CNc2nc(-c3ccc(F)cc3)cc(C(F)(F)F)n2)cc1 | 1.1
CC(C)OCCCNC(=O)Cc1c(C(=O)O)[nH]c2ccc(Cl)cc12 | 1
